In PubChem BioAssay (NCATS):
Inconclusive results are not listed. Active and inactive are the calls of the source. Unless noted, calls follow the shape of the dose curve; as a rule, active = well fitted inhibition curve with a large enough effect; inconclusive = small, poorly fitted or top-dose-only effect; inactive = flat fitted curve, though single readings scatter.

Tests used:
[1] = AP1 Signaling Pathway (AID 357; active = well fitted curve in either direction with a large enough effect, not every such curve was filed as active;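 also: ME-180 reporter cells stimulated with EGF at its EC50 level; % is scaled to controls: 0 for no effect and ±100 for the full control effect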)
Outline: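 Titration-series screen for positive or negative modulators of EC50 EGF-induced signaling in ME-180 cells carrying an AP-1-driven beta-lactamase reporter. After 5 hours at 37 degrees Celsius, CCF4 460nm/530nm emission ratio gave %Activity; AC50 values derived.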

[2] = NFAT Signaling Pathway (AID 444; active = well fitted curve in either direction with a large enough effect, not every such curve was filed as active;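 also: carbachol stimulus at about its EC50 of 1 µM final; % is scaled to controls: 0 for no effect and ±100 for the full control effect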); conditions: Jurkat NFAT-bla M1, carbachol, beta-lactamase ratio, 5 h; at 17.2 µM (top of the series) unless noted
Outline: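 Read-out: CCF4 FRET ratio (460 nm/530 nm) after 1 h RT dye loading, used for %activity and AC50 from titration series. Cells: Jurkat NFAT-β-lactamase/M1 line, treated with compound plus 1 uM carbachol for 5 h, 37 °C.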

[3] = Stat Signaling Pathway (AID 446; active = well fitted curve in either direction with a large enough effect, not every such curve was filed as active;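 also: ME-180 cervical cancer cells given 40 pM IL-6 alongside compound; SIE-controlled beta-lactamase reporter measured as 460/530 nm FRET emission ratio; % is scaled to controls: 0 for no effect and ±100 for the full control effect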)
Outline: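 Screening format detects activators and inhibitors alike: ME-180 SIE-bla cells stimulated at 40 pM IL-6 for 5 hrs with compound, then dual-emission beta-lactamase read at 405 nm excitation.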

[4] = target: Glucocorticoid receptor (Homo sapiens) (UniProt P04150); assay: GR-GFP Redistribution (AID 450;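 active = compounds whose dose series gives a full or clear partial fitted curve of increased nuclear translocation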; also: potency is read from the fitted curve at half-maximal effect); conditions: U2OS GR-GFP nuclear translocation, laser cytometry, 2 h
[5] = target: Glucocorticoid receptor (Homo sapiens) (UniProt P04150); assay: GR-EFC Redistribution (AID 451; calls by dose curve; also: potency is read from the fitted curve at half-maximal effect); conditions: CHO-K1 GR-EFC translocation, beta-gal luminescence, 2 h
Outline: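 Translocation of GR-ED fusion to nuclear EA restores b-gal, read by luminescence after 1 h room-temperature detection. Engineered CHO-K1 biosensor cells, 1,000/well, exposed 2 h at 37 C to titrations up to 46 uM final.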

[6] = target: Mitogen-activated protein kinase 10 (Mus musculus) (UniProt Q61831); assay: JNK3 AlphaScreen Assay (AID 530; active = well fitted curve in either direction with a large enough effect, not every such curve was filed as active;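 also: kinase came from lysate of stimulated human HepG2 cells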; also: potency is read from the fitted curve at half-maximal effect;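 as to activity change, negative = inhibition: signal reports phosphorylation of biotinylated GST-cJun 1-79 at Ser73 with 10 µM ATP; % is scaled to controls: 0 for no effect and ±100 for the full control effect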)
Outline: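 Compound titrations were preincubated 15 minutes at room temperature with substrate, antibody and pre-activated JNK3-containing HepG2 lysate. Reactions were started with 10 uM ATP and stopped with EDTA-containing bead buffer for AlphaScreen detection.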

[7] = target: 3',5'-cyclic-AMP phosphodiesterase 4B (Homo sapiens) (UniProt Q07343); assay: qHTS Assay for Inhibitors of PDE-IV (AID 607; active = well fitted activation curve with a large enough effect in the main read-out, with a control signal flat, not every such curve was filed as active; also: % of control where 0% means no effect)
Outline: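 The readout is membrane depolarisation from a cAMP-sensing CNG channel, detected with a potential dye at ex 535/em 590. Cells were HEK293-derived (endogenous PDE-IV) at 1000 cells/well, titrated up to 22.9 uM final.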

[8] = qHTS Assay for Lipid Storage Modulators (AID 1519; calls by dose curve); conditions: Drosophila S3 cells, BODIPY lipid droplet/cell ratio, laser cytometry, cells loaded with oleic acid; for activity change, negative = inhibition: at 25.7 µM (top of the series)
Outline: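 Cells seeded at 5,000 per well were treated with compounds over a concentration series and loaded with oleic acid (400 uM, as added). Lipid droplet fluorescence (488 nm excitation, 500-530 nm channel) was read by laser-scanning cytometry and normalized to 20 uM Triacsin C.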

[9] = target: Ubiquitin carboxyl-terminal hydrolase 1 (Homo sapiens) (UniProt O94782); assay: Inhibitors of USP1/UAF1: Pilot qHTS (AID 504865);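 also: rhodamine fluorescence freed from ubiquitin-rhodamine substrate followed over time; top concentration of the series differs between compounds; % is scaled to controls: 0 for no effect and ±100 for the full control effect; nearly all actives have a fitted effect of over 35% in size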
Outline: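 In 50mM HEPES pH 7.8 containing 0.5mM EDTA, 1mM TCEP, 0.1 mg/ml BSA and 0.01% Tween-20, 1nM USP1/UAF1 is exposed to compound for 15 min, then Ub-Rho (150nM final) is added and fluorescence is read over time.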

[10] = target: Luciferin 4-monooxygenase (Photinus pyralis) (UniProt P08659); assay: Biochemical firefly luciferase enzyme assay for NPC (AID 624030);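 also: purified P. pyralis luciferase at 10 nM with luciferin and ATP substrate; 0% = DMSO and -100% = full luciferase inhibition by PTC124 control; nearly all actives have a fitted effect of over 70% in size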
Outline: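 Direct inhibition of firefly luciferase enzyme (10 nM final, 50 mM Tris Acetate) assessed by luminescence within 5 minutes. Percent activity scaled between DMSO and PTC124 positive control, with concentration-effect curves classified by fit quality and response.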

[11] = qHTS profiling for inhibitors of Plasmodium falciparum proliferation (AID 504749);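 also: 0% = DMSO vehicle and full inhibition = artemisinin control; nearly all actives have a fitted effect of over 60% in size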; conditions: P. falciparum in erythrocytes, SYBR Green DNA, 72 h
Outline: (§1)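 Infected RBCs, 0.3% parasitemia/2.5% Hct final; cpd 72 h, 37 C, 5% CO2; lysis buffer with saponin/triton/SYBR Green I, o/n RT dark; FI 485/535; norm. to artemisinin (0.29 uM) and DMSO.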

C2A = assay: as above; conditions: P. falciparum in erythrocytes, SYBR Green DNA, 72 h; series mostly up to 12.8 µM
Outline: as §1

CP238 = assay: as above; conditions: P. falciparum in erythrocytes, SYBR Green DNA, 72 h; series mostly up to 12.8 µM
Outline: as §1

CP256 = assay: as above; conditions: P. falciparum in erythrocytes, SYBR Green DNA, 72 h; series mostly up to 12.8 µM
Outline: as §1

FAB9 = assay: as above; conditions: P. falciparum in erythrocytes, SYBR Green DNA, 72 h; series mostly up to 12.8 µM
Outline: as §1

JCK = assay: as above; conditions: P. falciparum in erythrocytes, SYBR Green DNA, 72 h; series mostly up to 12.8 µM
Outline: as §1

PC49 = assay: as above; conditions: P. falciparum in erythrocytes, SYBR Green DNA, 72 h; series mostly up to 12.8 µM
Outline: as §1

SC27B = assay: as above; conditions: P. falciparum in erythrocytes, SYBR Green DNA, 72 h; series mostly up to 12.8 µM
Outline: as §1

W2 = assay: as above; conditions: P. falciparum in erythrocytes, SYBR Green DNA, 72 h; series mostly up to 12.8 µM
Outline: as §1

[12] = measured here: cell count channel max response
[13] = measured here: lipid channel max response
[14] = at 12.8 µM (top of the series), parasite line A
[15] = at 12.8 µM (top of the series), parasite line B

Glucocorticoid receptor (Homo sapiens), sequence (P04150 whole entry, looked up, the tested form may be a part): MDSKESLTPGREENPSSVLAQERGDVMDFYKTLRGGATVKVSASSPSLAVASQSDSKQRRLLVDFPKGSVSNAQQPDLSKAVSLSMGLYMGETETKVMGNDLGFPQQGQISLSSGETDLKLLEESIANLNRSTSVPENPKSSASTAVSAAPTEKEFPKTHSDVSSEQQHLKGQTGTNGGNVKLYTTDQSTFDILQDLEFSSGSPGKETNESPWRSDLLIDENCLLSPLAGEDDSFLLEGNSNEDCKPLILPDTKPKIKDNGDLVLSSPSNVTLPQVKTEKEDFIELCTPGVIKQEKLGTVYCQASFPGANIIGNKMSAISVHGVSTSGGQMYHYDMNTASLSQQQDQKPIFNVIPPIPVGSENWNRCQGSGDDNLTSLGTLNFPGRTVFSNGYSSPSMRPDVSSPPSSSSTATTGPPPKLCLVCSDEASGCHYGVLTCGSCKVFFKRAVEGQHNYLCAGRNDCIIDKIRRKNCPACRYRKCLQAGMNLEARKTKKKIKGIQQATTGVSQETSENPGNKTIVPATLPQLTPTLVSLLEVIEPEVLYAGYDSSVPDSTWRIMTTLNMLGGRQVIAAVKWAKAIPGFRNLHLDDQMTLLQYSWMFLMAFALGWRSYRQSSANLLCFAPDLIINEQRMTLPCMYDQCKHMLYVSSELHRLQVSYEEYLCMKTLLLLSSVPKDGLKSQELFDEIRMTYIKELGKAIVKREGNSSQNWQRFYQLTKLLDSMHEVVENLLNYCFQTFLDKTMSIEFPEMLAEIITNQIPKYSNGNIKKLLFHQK
Ubiquitin carboxyl-terminal hydrolase 1 (Homo sapiens), sequence (O94782 whole entry, looked up): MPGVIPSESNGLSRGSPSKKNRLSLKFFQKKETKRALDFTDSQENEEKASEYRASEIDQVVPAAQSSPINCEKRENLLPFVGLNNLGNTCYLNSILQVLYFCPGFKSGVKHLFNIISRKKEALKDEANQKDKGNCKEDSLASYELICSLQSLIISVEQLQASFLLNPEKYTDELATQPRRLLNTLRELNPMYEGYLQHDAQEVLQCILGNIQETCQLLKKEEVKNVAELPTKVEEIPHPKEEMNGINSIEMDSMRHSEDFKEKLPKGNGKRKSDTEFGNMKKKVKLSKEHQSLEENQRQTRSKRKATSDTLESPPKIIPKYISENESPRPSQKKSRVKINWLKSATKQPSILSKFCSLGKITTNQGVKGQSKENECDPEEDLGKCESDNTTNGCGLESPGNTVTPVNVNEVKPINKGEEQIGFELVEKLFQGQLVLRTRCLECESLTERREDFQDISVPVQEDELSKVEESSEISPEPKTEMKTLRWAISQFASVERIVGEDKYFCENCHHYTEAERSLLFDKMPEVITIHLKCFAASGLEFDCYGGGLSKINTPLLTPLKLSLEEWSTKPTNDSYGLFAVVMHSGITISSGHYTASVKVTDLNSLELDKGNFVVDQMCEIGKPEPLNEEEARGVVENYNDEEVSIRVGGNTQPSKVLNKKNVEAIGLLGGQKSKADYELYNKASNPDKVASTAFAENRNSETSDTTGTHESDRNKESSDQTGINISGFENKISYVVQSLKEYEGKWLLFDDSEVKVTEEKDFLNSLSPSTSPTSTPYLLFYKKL
Luciferin 4-monooxygenase (Photinus pyralis), sequence (P08659 whole entry, looked up): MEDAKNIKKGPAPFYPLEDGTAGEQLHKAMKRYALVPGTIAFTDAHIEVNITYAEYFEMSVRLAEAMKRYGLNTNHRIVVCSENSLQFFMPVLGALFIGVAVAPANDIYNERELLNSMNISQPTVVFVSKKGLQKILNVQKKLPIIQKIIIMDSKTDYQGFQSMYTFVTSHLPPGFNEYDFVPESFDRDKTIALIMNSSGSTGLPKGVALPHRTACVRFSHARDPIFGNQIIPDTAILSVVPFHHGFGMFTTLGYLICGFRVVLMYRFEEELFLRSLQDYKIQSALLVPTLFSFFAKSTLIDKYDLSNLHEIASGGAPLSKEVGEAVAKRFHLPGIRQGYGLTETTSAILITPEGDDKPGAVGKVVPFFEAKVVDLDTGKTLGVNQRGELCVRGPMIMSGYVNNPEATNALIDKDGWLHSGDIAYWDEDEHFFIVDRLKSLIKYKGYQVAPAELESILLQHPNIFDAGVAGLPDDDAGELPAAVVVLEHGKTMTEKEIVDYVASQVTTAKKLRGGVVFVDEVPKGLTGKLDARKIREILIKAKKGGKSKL
3',5'-cyclic-AMP phosphodiesterase 4B (Homo sapiens), sequence (Q07343 whole entry, looked up): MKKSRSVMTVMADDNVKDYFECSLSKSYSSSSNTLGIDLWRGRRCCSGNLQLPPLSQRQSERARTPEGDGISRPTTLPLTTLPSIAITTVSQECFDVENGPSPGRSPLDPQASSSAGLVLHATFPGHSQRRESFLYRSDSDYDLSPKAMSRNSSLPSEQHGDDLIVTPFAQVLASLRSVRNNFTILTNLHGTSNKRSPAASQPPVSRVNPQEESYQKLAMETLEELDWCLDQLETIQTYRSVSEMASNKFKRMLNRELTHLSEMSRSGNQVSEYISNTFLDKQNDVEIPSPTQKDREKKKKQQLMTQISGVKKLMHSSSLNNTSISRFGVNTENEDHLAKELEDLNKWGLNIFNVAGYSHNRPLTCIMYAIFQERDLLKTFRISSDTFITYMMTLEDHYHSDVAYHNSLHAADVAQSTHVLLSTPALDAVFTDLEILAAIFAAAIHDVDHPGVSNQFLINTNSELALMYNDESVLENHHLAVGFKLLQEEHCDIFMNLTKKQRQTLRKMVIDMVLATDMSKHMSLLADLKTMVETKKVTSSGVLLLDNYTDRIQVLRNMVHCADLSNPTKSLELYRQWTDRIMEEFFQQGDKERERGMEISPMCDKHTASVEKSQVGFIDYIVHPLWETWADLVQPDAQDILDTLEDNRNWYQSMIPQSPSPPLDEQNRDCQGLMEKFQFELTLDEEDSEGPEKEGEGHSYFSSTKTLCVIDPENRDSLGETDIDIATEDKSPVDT

C[C@@H]1O[C@H](O[C@@H]2\C=C/C=C\C=C/C=C\C[C@H](C)OC(=O)/C=C\[C@H]3O[C@@H]3C[C@H](O)C[C@]3(O)C[C@@H](O)[C@@H](C(=O)O)[C@H](C2)O3)[C@@H](O)[C@H](N)[C@@H]1O (stereo in doubt)
inactive: outcome [1] | activity change, negative = inhibition [2] -3.9% | outcome [3] | Potency [4] > 20.6 µM | Potency [5] > 20.6 µM | Potency [6] | outcome [7] | activity change, negative = inhibition [8] 2.21% | Potency [9] | Potency [10] | activity, negative = inhibition ([11]; at 28.7 µM (top of the series), parasite line A) 9.05% | activity, negative = inhibition ([11]; at 28.7 µM (top of the series), parasite line B) 8% | Potency (C2A) | Potency (CP238) | Potency (CP256) | Potency (FAB9) | Potency (JCK) | Potency (PC49) | Potency (SC27B) | Potency (W2)
-4.86%: max response [8, 12]
0.155%: max response [8, 13]

CC(C)(C)NC(=O)[C@@H]1CC[C@@H]2[C@@H]3CC[C@@H]4NC(=O)C=C[C@@]4(C)[C@H]3CC[C@]21C
-13.3%: max response [8, 13]
-11.6%: max response [8, 12]
inactive: outcome [1] | activity change, negative = inhibition [2] 3.14% | outcome [3] | Potency [4] > 20.6 µM | Potency [5] > 20.6 µM | Potency [6] | outcome [7] | activity change, negative = inhibition [8] -1.87% | Potency [9] | Potency [10] | activity, negative = inhibition [11, 14] 6.77% | activity, negative = inhibition [11, 15] -2.48% | Potency (C2A) | Potency (CP238) | Potency (CP256) | Potency (FAB9) | Potency (JCK) | Potency (PC49) | Potency (SC27B) | Potency (W2)

CC1=CC(=O)C2=C(C)CC[C@@H]3[C@@H](OC(=O)[C@H]3C)[C@H]12
-14.8%: max response [8, 13]
-15.8%: max response [8, 12]
inactive: outcome [1] | activity change, negative = inhibition [2] -23.2% | outcome [3] | Potency [4] > 20.6 µM | Potency [5] > 20.6 µM | Potency [6] | outcome [7] | activity change, negative = inhibition [8] 0.93% | Potency [9]

COc1ccc(OC)c([C@H](O)CNC(=O)CN)c1
0.279%: max response [8, 12]
-0.25%: max response [8, 13]
inactive: outcome [1] | activity change, negative = inhibition [2] -3.71% | outcome [3] | Potency [5] > 20.6 µM | Potency [6] | outcome [7] | activity change, negative = inhibition [8] 0.926% | Potency [9] | Potency [10] | activity, negative = inhibition [11, 14] -3.94% | activity, negative = inhibition [11, 15] 1.53% | Potency (C2A) | Potency (CP238) | Potency (CP256) | Potency (FAB9) | Potency (JCK) | Potency (PC49) | Potency (SC27B) | Potency (W2)

O=C(O)CCCC[C@H]1SC[C@H]2NC(=O)N[C@@H]21
5.29%: max response [8, 12]
active: Potency [6] 0.00126 µM
inactive: outcome [1] | activity change, negative = inhibition [2] 2.95% | outcome [3] | Potency [4] > 20.6 µM | Potency [5] > 20.6 µM | outcome [7] | activity change, negative = inhibition [8] -3.62% | Potency [9]
0.0876%: max response [8, 13]

C[C@@H]1[C@H](C)CC[C@@]2(C(=O)O)CC[C@]3(C)C(=CC[C@H]4[C@@]5(C)CC[C@@H](O)C(C)(C)[C@@H]5CC[C@@]43C)[C@@H]12
-6.67%: max response [8, 12]
-11%: max response [8, 13]
inactive: outcome [1] | activity change, negative = inhibition [2] -17.6% | outcome [3] | Potency [4] > 20.6 µM | Potency [5] > 20.6 µM | Potency [6] | outcome [7] | activity change, negative = inhibition [8] -4.31% | Potency [9]

Cn1nnnc1SCC1=C(C(=O)O)N2C(=O)[C@@H](NC(=O)[C@@H](O)c3ccccc3)[C@@H]2SC1
inactive: outcome [1] | activity change, negative = inhibition [2] -2.02% | outcome [3] | Potency [5] > 20.6 µM | outcome [7] | activity change, negative = inhibition [8] 2.73% | Potency [9] | Potency [10] | activity, negative = inhibition [11, 14] 11.7% | activity, negative = inhibition [11, 15] 11% | Potency (C2A) | Potency (CP238) | Potency (CP256) | Potency (FAB9) | Potency (JCK) | Potency (PC49) | Potency (SC27B) | Potency (W2)
-4.52%: max response [8, 12]
-13.8%: max response [8, 13]

Cc1onc(-c2ccccc2Cl)c1C(=O)N[C@H]1C(=O)N2[C@H]1SC(C)(C)[C@H]2C(=O)O
7.41%: max response [8, 13]
inactive: outcome [1] | activity change, negative = inhibition [2] -2.89% | outcome [3] | Potency [4] > 20.6 µM | Potency [6] | outcome [7] | activity change, negative = inhibition [8] -0.309% | Potency [9] | Potency [10] | activity, negative = inhibition [11, 14] 10.5% | activity, negative = inhibition [11, 15] 7.79% | Potency (C2A) | Potency (CP238) | Potency (CP256) | Potency (FAB9) | Potency (JCK) | Potency (PC49) | Potency (SC27B) | Potency (W2)
6.25%: max response [8, 12]

CCN[C@@H]1CN(CCCOC)S(=O)(=O)c2sc(S(N)(=O)=O)cc21
inactive: outcome [1] | activity change, negative = inhibition [2] -3.14% | outcome [3] | Potency [5] > 20.6 µM | Potency [6] | outcome [7] | activity change, negative = inhibition [8] 1.92% | Potency [9] | Potency [10] | activity, negative = inhibition [11, 14] -7.28% | activity, negative = inhibition [11, 15] 4.88% | Potency (C2A) | Potency (CP238) | Potency (CP256) | Potency (FAB9) | Potency (JCK) | Potency (PC49) | Potency (SC27B) | Potency (W2)
-3.42%: max response [8, 12]
-8.18%: max response [8, 13]

O=C1CN(/N=C\c2ccc([N+](=O)[O-])o2)C(=O)N1
0.924%: max response [8, 13]
inactive: outcome [1] | activity change, negative = inhibition [2] -2.23% | outcome [3] | Potency [4] > 20.6 µM | Potency [5] > 20.6 µM | Potency [6] | outcome [7] | activity change, negative = inhibition [8] 1.21% | Potency [9]
3.28%: max response [8, 12]

CC(=O)S[C@H]1CC2=CC(=O)CC[C@@]2(C)[C@H]2CC[C@@]3(C)[C@H](CC[C@]34CCC(=O)O4)[C@@H]12
active: Potency [4] 2.45 µM
inactive: outcome [1] | activity change, negative = inhibition [2] -8.69% | outcome [3] | Potency [5] > 20.6 µM | Potency [6] | outcome [7] | activity change, negative = inhibition [8] -7.24% | Potency [9]
-20.4%: max response [8, 12] | max response [8, 13]
